High-throughput results (PubChem)
D2 antagonist = antagonists of human D2 dopamine receptor. hit rate 2% among 340,000. inhibition, % at 10 µM. P14416. HEK293 TREx D2 cells, calcium flux, dopamine EC80; in the data active = inhibition above about 30%; inactive = below that, where a call was filed; note: 0% is about no effect
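Tetracycline-induced HEK293 TREx cells expressing D2 receptor forced-coupled to calcium signalling, loaded with no-wash calcium dye. Compounds added and calcium flux read 180 s, then dopamine added at EC80 and read a further 180 s.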
D2 PAM-1 = D2 dopamine receptor (human) potentiation; P14416; HEK293 T-REx D2, calcium flux, EC20 dopamine potentiation; potentiation, % at 10 µM; hit rate 0.34% among 340,000; AID 485347;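 active = potentiation over 3 SD above the plate norm, cut at about 30% in these data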; note: 0% is about no effect
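Using a no-wash calcium dye in inducible, force-coupled HEK293 Trex cells expressing D2, we tracked fluorescence each second for 180 s after compound, then for 180 s after EC20 dopamine to detect augmented signalling.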
D2 ag-1 = agonists of human D2 dopamine receptor (beta-arrestin); P14416; DiscoveRx PathHunter D2 beta-arrestin, luminescence, 90 min; 100% = 57 uM dopamine signal; activation, % (no concentration beside the values); hit rate 0.084% among 360,000; in the data active = activation above about 40%; inconclusive = between about 15% and that limit
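DiscoveRx PathHunter D2 beta-arrestin cells (2,100/well) attached overnight, then compound-stimulated 90 min at 37 C in HBSS/10 mM HEPES/0.1% Tween-20 buffer; beta-galactosidase complementation read by luminescence after 1 h at ambient temperature. Dopamine 57 uM final (EC100) as control.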
D2 ag-2 = agonists of human D2 dopamine receptor; HEK293 T-REx D2 cells, calcium flux agonist mode; activation, % at 2 µM; hit rate 0.53% among 340,000; AID 485358;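 active = activation over 3 SD above normal in the single-dose calcium agonist read, cut at about 30% in these data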; note: 0% is about no effect
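HEK293 Trex D2 cells, tetracycline-induced, o/n 30 C 5% CO2; no-wash Ca dye, RT 30–90 min; 10-cycle baseline, 23 nl cpd added, kinetic Ca read 180 s; agonist hits = positive Ca response.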
D2 PAM-2 = potentiates the human D2 dopamine receptor allosterically. DiscoveRx D2 beta-arrestin cells, luminescence, 90 min; 100% = 57 uM dopamine signal. potentiation, % (concentration not given with the values). hit rate 0.23% among 360,000; in the data active = potentiation above about 50%; inconclusive = mostly about 30% to 49%
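PathHunter D2 cells, attached overnight at 37 deg C, received compound in DMSO plus dopamine at EC20 (50 nM final) for 90 min at 37 deg C. Beta-arrestin recruitment was read as luminescence after 1 h with detection reagent at ambient temperature.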
D3 ag = activates human D3 dopamine receptor beta-arrestin recruitment. hit rate 4% among 2,300. DiscoveRx D3 beta-arrestin cells, luminescence, 90 min. shares compounds with D2 ag-2. AID 720506. Potency, µM (titrated, usually from 76.9 µM), for inactives: at the highest dose activation, usual class: activators;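 note: potency is the fitted concentration of half-maximal effect; 100% = dopamine control response; nearly all actives have a fitted effect of over 70% in size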
Target sequence (P35462 whole entry, looked up): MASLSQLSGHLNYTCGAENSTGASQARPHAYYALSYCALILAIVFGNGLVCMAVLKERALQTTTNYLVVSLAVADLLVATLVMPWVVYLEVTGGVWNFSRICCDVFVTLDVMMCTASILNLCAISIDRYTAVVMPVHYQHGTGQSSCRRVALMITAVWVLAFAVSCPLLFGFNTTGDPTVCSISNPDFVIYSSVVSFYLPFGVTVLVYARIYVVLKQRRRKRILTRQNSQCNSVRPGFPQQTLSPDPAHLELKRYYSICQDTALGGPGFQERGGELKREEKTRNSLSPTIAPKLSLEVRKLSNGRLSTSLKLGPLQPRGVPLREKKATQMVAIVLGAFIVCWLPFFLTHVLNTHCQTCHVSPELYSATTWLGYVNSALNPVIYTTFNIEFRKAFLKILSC
D2 ag-3 = D2 receptor agonism, beta-arrestin counterscreen; shares compounds with D2 ag-2; DiscoveRx PathHunter D2 beta-arrestin, luminescence, 90 min; response scale: percent relative to full dopamine signal; Potency, µM (series often up to 76.9 µM), for inactives: at the highest dose activation, most hits filed as activators; hit rate 5.9% among 2,300; AID 720507; note: potency is the fitted concentration of half-maximal effect; % of control where 0% means no effect; nearly all actives have a fitted effect of over 70% in size
* marks the source's active call; other numbers are inactive results; ? = inconclusive; . = no result given. Hits are enriched below; roughly 2.4% of the tested compounds scored in any of these assays. Unless noted, calls come from the whole dose curve; as a rule, active = well fitted activation curve with a large enough effect; inconclusive = small, poorly fitted or top-dose-only effect; inactive = flat fitted curve, though single readings scatter.

SMILES	D2 antagonist	D2 PAM-1	D2 ag-1	D2 ag-2	D2 PAM-2	D3 ag	D2 ag-3
Cc1nnc(NC(=O)CCC(=O)N2CCN(CCOc3cccc4ccccc34)CC2)s1	52.4*	-23.5	?	54.7*	-21.9	?	?
Cc1ccc(NC(=O)c2nc[nH]c2C(=O)N2CCN(C(=O)OC(C)(C)C)CC2)cc1	14.8	-11.7	-2.3	-1.2	-6.5	-7.4%	-2.0%
CCOC(=O)N1CCN(CC(=O)Nc2c(C(=O)OC)[nH]c3cc(C)ccc23)CC1	.	-12.3	14.7	.	-6.9	?	16.3%
Nc1cc(OCC(F)(F)F)cc([N+](=O)[O-])c1	-1.1	10.0	-0.1	-1.7	-9.9	.	.
O=C(NCCS(=O)(=O)N1CCN(c2cccc(Cl)c2)CC1)C1CCCC1	-3.4	-2.3	-2.6	0.4	-20.8	.	.
COC(=O)C1CCN(S(=O)(=O)c2ccc(N3CCCCS3(=O)=O)cc2)CC1	.	-2.6	.	0.6	.	.	.
O=C(c1ccnc(Cl)c1)N1CCCC(N2CCN(c3ccccc3F)CC2)C1 (centres undefined)	24.6	-6.4	2.7	23.7	0.2	19.3%	19.4%
Cc1ccc(NC(=O)CC2SC(=O)NC2=O)cc1 (centres undefined)	-7.5	7.3	-8.8	-0.3	-18.0	.	.
COc1ccc(NC(=O)Cn2c(SCc3ccc(C)cc3)nc3cccnc32)c(OC)c1	.	3.6	.	0.1	.	.	.
CCOc1ccc(Oc2c(C)oc3cc(O)ccc3c2=O)cc1	-6.9	-1.6	1.6	1.0	-0.9	.	.
Cc1cc(N/N=C/c2ccccc2O)nc(-c2ccccc2O)n1	3.9	2.0	-2.0	-0.8	-19.1	.	.
CCC1=Nc2cc(C(=O)N3CCC(C)CC3)ccc2Sc2ccc(C)cc21	.	23.1	.	0.7	.	.	.
CNc1nc(N)c([N+](=O)[O-])c(NCc2ccccc2)n1	43.8*	-0.5	-1.4	10.1	-21.4	-12.3%	-6.5%
C=CCn1c(C)nnc1SCC(=O)Nc1ccccc1C(=O)NC1CC1	3.8	3.5	-2.8	-0.5	10.7	.	.
Cc1cc(NC(=O)COc2coc(CN3CCN(c4ccccc4F)CC3)cc2=O)no1	15.0	-20.7	12.2	62.0*	7.3	15.4%	?
O=C(NCCN1CCN(c2ccccc2)CC1)Nc1cccc(Cl)c1	72.5*	-29.9	?	74.6*	-8.5	?	21.1%
CC(CCc1ccccc1)NC(=O)Cn1c(=O)nc(-c2ccccc2F)c2cc(Cl)ccc21 (centres undefined)	.	0.8	.	-0.6	.	.	.
CCC(Oc1ccccc1F)C(=O)Nc1c(C(=O)c2ccccc2)oc2ccccc12 (centres undefined)	.	-4.6	.	1.7	.	.	.
O=C(O)CCCCCCCCc1cn(CCc2c[nH]c3ccccc23)nn1	-1.1	-20.0	-1.5	93.3*	-7.8	2.9%	-2.3%
O=C1C2CCCCN2C(=O)N1CCCN1CCN(c2ccc(F)cc2)CC1 (centres undefined)	-11.9	-9.8	-1.2	0.8	-22.3	.	.
CC(C)(C)c1ccc(C(=O)N2CCN(CCNC(=O)C(=O)NCc3ccc(Cl)cc3)CC2)cc1	26.7	3.5	-2.1	-0.4	5.0	2.0%	15.4%
C=CCn1c(-c2sc3nc(C)cc(C)c3c2N)n[nH]c1=S	31.6*	4.4	2.6	-1.5	2.4	13.0%	-13.3%
COc1ccc(OCC(O)CNCCOc2ccccc2OC)c(C(C)(C)C)c1 (centres undefined)	71.2*	-20.5	2.5	44.6*	-10.1	22.2%	18.9%
COc1ccc(C(CNC(=O)c2oc3ccc(Cl)cc3c2C)N2CCCCC2)cc1 (centres undefined)	-21.2	-13.7	-3.9	-1.3	-17.2	.	.
